Results from PubChem BioAssay (EPA / NIEHS).
“And” between values parts separate entries of the source, which are not always exact repeats. Equal values may be shown once. Some compounds were tested as several samples or in several runs, with calls that do not always agree. The source made the active and inactive calls. How the source made its calls: active means hit-call score of the fitted dose curve at least 0.9, where 1 is the maximum; inactive means score below 0.9.

How the values were obtained:
[1] = read-out: Interleukin-8 (IL8), CXCL8 (gene 3576); test: BSK_KF3CT_IL8: BioMAP Diversity Plus: KF3CT Assay for Interleukin-8 (IL8) Biomarker Activity (AID 2284254); conditions: primary human keratinocytes with fibroblasts
How it was run: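 Human keratinocyte/foreskin fibroblast co-culture dosed 24 h; IL-8 measured by ELISA relative to DMSO. Parallel cultures stained with SRB for total protein to flag cytotoxicity.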

[2] = read-out: Macrophage Inflammatory Protein-1 Alpha (MIP1a), CCL3 (gene 6348); test: BSK_IMphg_MIP1a: BioMAP Diversity Plus: IMphg Assay for Macrophage Inflammatory Protein-1 Alpha (MIP1a) Biomarker Activity (AID 2284255); conditions: primary human endothelial cells with macrophages
How it was run: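 MIP-1a protein levels were quantified by ELISA after 24 h treatment of human endothelial cell–macrophage co-cultures, compared with DMSO. Parallel cultures were fixed with TCA and stained with 0.1% SRB to gauge overt cytotoxicity.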

[3] = read-out: Plasminogen activator inhibitor-1 (PAI1), SERPINE1 (gene 5054); test: BSK_MyoF_PAI1: BioMAP Diversity Plus: MyoF Assay for Plasminogen activator inhibitor-1 (PAI1) Biomarker Activity (AID 2284256); conditions: primary human lung fibroblasts
How it was run: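 Primary human lung fibroblasts treated with chemical for 24 h; PAI-1 levels quantified by ELISA relative to DMSO. Cytotoxicity was assessed in parallel cultures by SRB total-protein staining (0.1% SRB after 10% TCA fixation, 560 nm).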

CD69, CD69 (gene 969) = test: BSK_IMphg_CD69: BioMAP Diversity Plus: IMphg Assay for CD69 Biomarker Activity (AID 2284257); conditions: primary human endothelial cells with macrophages
How it was run: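 Readout is ELISA for CD69 in primary human venular endothelial cell/macrophage co-culture, taken at 24 h post-dosing. SRB staining of parallel cultures gauged overt cytotoxicity; signal increase versus DMSO defined activity.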

[4] = read-out: Eotaxin 3, CCL26 (gene 10344); test: BSK_BF4T_Eotaxin3: BioMAP Diversity Plus: BF4T Assay for Eotaxin 3 Biomarker Activity (AID 2284258); conditions: primary human bronchial epithelial cells with fibroblasts
How it was run: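 ELISA measurement of Eotaxin-3 after 24 h chemical exposure in a bronchial epithelial/dermal fibroblast co-culture, with DMSO as baseline. Parallel SRB staining (0.1% SRB after 10% TCA fixation, 560 nm) flagged overt cytotoxicity.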

[5] = read-out: Intercellular Adhesion Molecule 1 (ICAM1), ICAM1 (gene 3383); test: BSK_BF4T_ICAM1: BioMAP Diversity Plus: BF4T Assay for Intercellular Adhesion Molecule 1 (ICAM1) Biomarker Activity (AID 2284260); conditions: primary human bronchial epithelial cells with fibroblasts
How it was run: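 ICAM-1 levels measured by ELISA after 24 h chemical treatment of bronchial epithelial cell/dermal fibroblast co-cultures, read against DMSO baseline. Overt cytotoxicity checked in parallel cultures by sulforhodamine B staining.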

[6] = read-out: Interleukin-8 (IL8), CXCL8 (gene 3576); test: BSK_MyoF_IL8: BioMAP Diversity Plus: MyoF Assay for Interleukin-8 (IL8) Biomarker Activity (AID 2284261); conditions: primary human lung fibroblasts
How it was run: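 Human lung fibroblast (MyoF system) cultures dosed for 24 h, then IL-8 measured by ELISA. Response taken relative to DMSO; parallel SRB total-protein staining for cytotoxicity.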

CD90, THY1 (gene 7070) = test: BSK_BF4T_CD90: BioMAP Diversity Plus: BF4T Assay for CD90 Biomarker Activity (AID 2284262); conditions: primary human bronchial epithelial cells with fibroblasts
How it was run: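 CD90 levels by ELISA after 24 h treatment of human bronchial epithelial cell/dermal fibroblast cultures, analysed versus DMSO. Overt cytotoxicity checked in parallel cultures by sulforhodamine B staining.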

[7] = read-out: Interleukin-8 (IL8), CXCL8 (gene 3576); test: BSK_BF4T_IL8: BioMAP Diversity Plus: BF4T Assay for Interleukin-8 (IL8) Biomarker Activity (AID 2284263); conditions: primary human bronchial epithelial cells with fibroblasts
How it was run: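 Human bronchial epithelial cells with dermal fibroblasts co-culture; IL-8 measured by ELISA 24 hours after dosing, fitted vs DMSO. Cytotoxicity tracked in parallel cultures by SRB total-protein staining.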

[8] = read-out: Interleukin-1 alpha (IL1a), IL1A (gene 3552); test: BSK_BF4T_IL1a: BioMAP Diversity Plus: BF4T Assay for Interleukin-1 alpha (IL1a) Biomarker Activity (AID 2284264); conditions: primary human bronchial epithelial cells with fibroblasts
How it was run: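 ELISA read-out of IL-1α from bronchial epithelial cell/dermal fibroblast co-cultures 24 h after compound addition. Increases scored against DMSO negative control. Cytotoxicity monitored by sulforhodamine B staining of parallel cultures.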

Decorin, DCN (gene 1634) = test: BSK_MyoF_Decorin: BioMAP Diversity Plus: MyoF Assay for Decorin Biomarker Activity (AID 2284265); conditions: primary human lung fibroblasts
How it was run: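 Human lung fibroblast cultures were dosed for 24 h, and decorin was then measured by ELISA. Parallel cultures were stained with sulforhodamine B for total protein as a cytotoxicity check. Gain of signal was fitted relative to DMSO.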

KRT18 (gene 3875) = test: BSK_BF4T_Keratin818: BioMAP Diversity Plus: BF4T Assay for Keratin 818 Biomarker Activity (AID 2284266); conditions: primary human bronchial epithelial cells with fibroblasts
How it was run: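 Keratin 8/18 levels quantified by ELISA after 24 h chemical treatment of bronchial epithelial cell/dermal fibroblast co-cultures, fitted in positive direction relative to DMSO. Parallel SRB staining tracks overt cytotoxicity.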

[9] = read-out: Matrix Metallopeptidase 1 (MMP1), MMP1 (gene 4312); test: BSK_MyoF_MMP1: BioMAP Diversity Plus: MyoF Assay for Matrix Metallopeptidase 1 (MMP1) Biomarker Activity (AID 2284268); conditions: primary human lung fibroblasts
How it was run: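 Human lung fibroblast primary cells; MMP1 measured by ELISA 24 h after dosing, fitted in the positive direction relative to DMSO. Parallel SRB staining (0.1%, after 10% TCA fixation, 560 nm) assesses overt cytotoxicity.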

[10] = read-out: TIMP metallopeptidase inhibitor 1 (TIMP1), TIMP1 (gene 7076); test: BSK_MyoF_TIMP1: BioMAP Diversity Plus: MyoF Assay for TIMP metallopeptidase inhibitor 1 (TIMP1) Biomarker Activity (AID 2284269); conditions: primary human lung fibroblasts
How it was run: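 Primary human lung fibroblasts, MyoF multiplex system; chemical exposure 24 h; TIMP-1 by ELISA; positive fitting direction vs DMSO control.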

[11] = read-out: Matrix Metallopeptidase 1 (MMP1), MMP1 (gene 4312); test: BSK_BF4T_MMP1: BioMAP Diversity Plus: BF4T Assay for Matrix Metallopeptidase 1 (MMP1) Biomarker Activity (AID 2284270); conditions: primary human bronchial epithelial cells with fibroblasts
How it was run: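 MMP-1 quantified by ELISA in primary human bronchial epithelial/dermal fibroblast co-cultures, 24 hours post-dosing, with DMSO as baseline; parallel sulforhodamine B staining (560 nm) tracks overt cytotoxicity.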

[12] = read-out: Matrix Metallopeptidase 3 (MMP3), MMP3 (gene 4314); test: BSK_BF4T_MMP3: BioMAP Diversity Plus: BF4T Assay for Matrix Metallopeptidase 3 (MMP3) Biomarker Activity (AID 2284271); conditions: primary human bronchial epithelial cells with fibroblasts
How it was run: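 MMP-3 level read by ELISA after 24 h chemical exposure of bronchial epithelial cell/dermal fibroblast co-cultures, fitted upward relative to DMSO. Parallel cultures stained with 0.1% SRB after TCA fixation gauge overt cytotoxicity.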

[13] = read-out: Tissue plasminogen activator (tPA), PLAT (gene 5327); test: BSK_BF4T_tPA: BioMAP Diversity Plus: BF4T Assay for Tissue plasminogen activator (tPA) Biomarker Activity (AID 2284272); conditions: primary human bronchial epithelial cells with fibroblasts
How it was run: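 tPA level quantified by ELISA at 24 h post-treatment in bronchial epithelial/dermal fibroblast co-cultures, gain of signal scored against DMSO baseline. Parallel cultures stained with 0.1% SRB (560 nm) to flag overt cytotoxicity.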

[14] = read-out: Plasminogen Activator Inhibitor-1 (PAI1), SERPINE1 (gene 5054); test: BSK_BF4T_PAI1: BioMAP Diversity Plus: BF4T Assay for Plasminogen Activator Inhibitor-1 (PAI1) Biomarker Activity (AID 2284273); conditions: primary human bronchial epithelial cells with fibroblasts
How it was run: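 PAI-1 levels quantified by ELISA 24 h post-dosing in bronchial epithelial cell plus dermal fibroblast cultures. Signal gain referenced to DMSO baseline. Sulforhodamine B total-protein staining of parallel wells checked cytotoxicity.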

[15] = read-out: Monocyte Chemoattractant Protein-1 (MCP1), CCL2 (gene 6347); test: BSK_BF4T_MCP1: BioMAP Diversity Plus: BF4T Assay for Monocyte Chemoattractant Protein-1 (MCP1) Biomarker Activity (AID 2284259); conditions: primary human bronchial epithelial cells with fibroblasts
How it was run: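 MCP-1 ELISA readout taken 24 h after dosing in the BF4T system (bronchial epithelial cells plus dermal fibroblasts). Parallel SRB total-protein staining flagged cytotoxicity; DMSO served as baseline, positive fitting direction.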

[16] = BSK_MyoF_SRB: Viability Assessment in the BioMAP Diversity Plus: MyoF Assay (AID 2284267); conditions: primary human lung fibroblasts;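 further: total protein by SRB absorbance in parallel cultures as cytotoxicity measure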
How it was run: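 Lung fibroblast cultures, 24 h post-dose; fix 10% TCA, stain 0.1% SRB, read 560 nm. Signal = total protein as cytotoxicity measure; fitted relative to DMSO negative control.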

Measured: AC50

O=S(=O)(O)CCC(F)(F)C(F)(F)C(F)(F)C(F)(F)F
not listed: [15] | [16]
inactive: all other assays above

CCOC(=O)CC(=O)C(F)(F)C(F)(F)F
not listed: [3]
inactive: all other assays above

NC(=O)C(F)(F)C(F)(F)C(F)(F)C(F)(F)C(F)(F)C(F)(F)C(F)(F)F
active: CD69, CD69 (gene 969) 23.5 µM
inactive: [1] | [2] | CD69, CD69 (gene 969) | [4] | [5] | [6] | CD90, THY1 (gene 7070) | [7] | [8] | Decorin, DCN (gene 1634) | KRT18 (gene 3875) | [16] | [9] | [10] | [11] | [12] | [13] | [14]

O=C(O)C(F)(F)OC(F)(F)C(F)(F)OC(F)(F)C(F)(F)OC(F)(F)F
inactive: [1] | [2] | [3] | CD69, CD69 (gene 969) | [4] | [5] | [6] | CD90, THY1 (gene 7070) | [7] | [8] | Decorin, DCN (gene 1634) | KRT18 (gene 3875) | [9] | [10] | [11] | [12] | [13] | [14]
active: [10] 6.35 µM | [13] 20 µM and 5.38 µM

OCC(F)(F)C(F)(F)C(F)(F)CO
not listed: [3] | [16]
inactive: all other assays above

C[Si](Cl)(Cl)CCC(F)(F)C(F)(F)C(F)(F)C(F)(F)C(F)(F)C(F)(F)F
not listed: [15]
inactive: all other assays above

CO[Si](C)(CCC(F)(F)C(F)(F)C(F)(F)C(F)(F)C(F)(F)C(F)(F)F)OC
not listed: [16]
inactive: all other assays above

O=C(O)C(F)(F)C(F)(F)C(F)(F)OC(F)(F)F
active: [7] 0.218 µM
inactive: [1] | [2] | CD69, CD69 (gene 969) | [4] | [5] | [6] | CD90, THY1 (gene 7070) | [7] | [8] | Decorin, DCN (gene 1634) | KRT18 (gene 3875) | [9] | [10] | [11] | [12] | [13] | [14]

O=S(=O)(Cl)C(F)(F)C(F)(F)C(F)(F)C(F)(F)C(F)(F)C(F)(F)C(F)(F)C(F)(F)F
inactive: [1] | [2] | [3] | CD69, CD69 (gene 969) | [5] | [6] | CD90, THY1 (gene 7070) | [7] | [8] | Decorin, DCN (gene 1634) | KRT18 (gene 3875) | [9] | [10] | [11] | [12] | [13]
active: CD69, CD69 (gene 969) 15.1 µM | [4] 28.3 µM and 19.5 µM | [8] 46.3 µM | Decorin, DCN (gene 1634) 22.3 µM | KRT18 (gene 3875) 48.5 µM | [13] 23.2 µM | [14] 44.9 µM and 44.6 µM

NS(=O)(=O)C(F)(F)C(F)(F)C(F)(F)C(F)(F)C(F)(F)C(F)(F)F
active: CD69, CD69 (gene 969) 21.7 µM and 30 µM | KRT18 (gene 3875) 30 µM | [12] 49.5 µM
inactive: [1] | [2] | [4] | [5] | [6] | CD90, THY1 (gene 7070) | [7] | [8] | Decorin, DCN (gene 1634) | KRT18 (gene 3875) | [9] | [10] | [11] | [12] | [13] | [14]

NCC(F)(F)C(F)(F)C(F)(F)C(F)(F)C(F)(F)C(F)(F)C(F)(F)C(F)(F)F
not listed: [15] | [16]
inactive: all other assays above
